# IL1B secr inh = qHTS for Inhibitors of Inflammasome Signaling: IL-1-beta AlphaLISA Primary Screen; THP-1 LPS/ATP IL-1B secretion, AlphaLISA, 16 h; hits give low values; activity change, % at 57.5 µM; 4.7% of 360,000 active; AID 743279, 2014; in the data active = activity change below about -50%; inconclusive = mostly about -30% to -49%
#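 Secreted IL-1B measured by AlphaLISA bead assay after 16 h compound exposure of THP-1 cells; compounds (final up to 57.5 uM) added 1 h before LPS (250 ng/mL) and ATP (1.25 mM) stimulation; lower signal means less secretion.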
# TDP1 inh = qHTS Assay for Inhibitors of Tyrosyl-DNA Phosphodiesterase (TDP1); 0.28% of 350,000 active; Potency, µM (titrated, usually from 130 µM), without a hit: at the top dose activity change, negative = inhibition, hits mostly inhibitors; AID 485290, 2010; recombinant TDP1, AlphaScreen DNA substrate cleavage; also: potency is read from the fitted curve at half-maximal effect; nearly all actives have a fitted effect of over 40% in size
# Target sequence (Q9NUW8 whole entry, looked up): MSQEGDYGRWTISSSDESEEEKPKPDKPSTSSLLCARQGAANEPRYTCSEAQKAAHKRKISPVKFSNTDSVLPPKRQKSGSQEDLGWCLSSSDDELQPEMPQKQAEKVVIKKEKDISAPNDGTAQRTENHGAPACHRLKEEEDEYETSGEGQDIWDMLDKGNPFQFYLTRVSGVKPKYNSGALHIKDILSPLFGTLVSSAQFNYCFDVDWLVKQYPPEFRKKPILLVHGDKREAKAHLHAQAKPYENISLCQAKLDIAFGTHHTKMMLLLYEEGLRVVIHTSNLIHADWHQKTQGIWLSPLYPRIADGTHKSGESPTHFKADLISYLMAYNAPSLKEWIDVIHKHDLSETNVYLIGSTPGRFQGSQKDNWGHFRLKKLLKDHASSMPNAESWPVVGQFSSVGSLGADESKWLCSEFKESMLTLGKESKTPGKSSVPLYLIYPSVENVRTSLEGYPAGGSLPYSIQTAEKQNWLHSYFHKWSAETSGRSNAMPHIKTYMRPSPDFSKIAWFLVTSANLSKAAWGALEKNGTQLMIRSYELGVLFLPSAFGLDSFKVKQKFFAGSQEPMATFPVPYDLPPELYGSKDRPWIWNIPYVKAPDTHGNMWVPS
#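 Compounds were preincubated with Tdp1 (1 nM final) for 15 min at room temperature before substrate (15 nM final) started a 5 min reaction; beads (10 ug/ml final) were then added for 10 min before AlphaScreen detection.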
# CtBP-E1A inh = qHTS Assay for Inhibitors of the CtBP/E1A Interaction | CtBP / adenovirus E1A interaction (AlphaScreen) | AlphaScreen GST-E1A/His-CtBP binding, 1536-well; hits give low values | activity change, % (concentration not given with the values) | 0.49% of 340,000 active | AID 651724, 2012; in the data active = activity change below about -65%; inconclusive = mostly about -30% to -63%
#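 AlphaScreen with 125 nM GST-E1A and 125 nM His-CtBP (5X stocks) in Tris pH 8.0, 300 mM NaCl, BSA, Tween 20, TCEP. Compounds preincubated 2 h at 37 deg C, then glutathione donor/nickel acceptor beads added for 1 h at 37 deg C in dark.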
# DT40 TDP1 CPT = qHTS for Inhibitors of human tyrosyl-DNA phosphodiesterase 1 (TDP1): qHTS in cells in presence of CPT; AID 686979, 2013; 12% of 420,000 active; Potency, µM (top dose mostly 46.2 µM), for inactives: at the highest dose activity change, negative = growth inhibition, actives largely listed as inhibitors; chicken DT40 Tdp1-/-;hTDP1 cells + 20 nM CPT, ATP luminescence, 48 h; also: potency is read from the fitted curve at half-maximal effect; nearly all actives have a fitted effect of over 55% in size
#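 Cell growth measured by CellTiter-Glo luminescence after a minimum 48 h, 37 C compound exposure with 20 nM CPT in Tdp1-knockout DT40 cells stably expressing hTDP1, seeded 400/well; qHTS titration format.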
# TDP1 cell noCPT = qHTS for Inhibitors of human tyrosyl-DNA phosphodiesterase 1 (TDP1): qHTS in cells in absence of CPT; Potency, µM (top dose mostly 46.2 µM), for the others: at the top dose activity change, negative = growth inhibition, actives largely listed as inhibitors; 15% of 420,000 active; DT40 Tdp1-/- hTDP1 cells, no CPT, ATP luminescence, 48 h; AID 686978, 2013; also: potency is read from the fitted curve at half-maximal effect; nearly all actives have a fitted effect of over 55% in size
#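 Cells were dispensed at 400 per well, compounds added by pin tool, plates incubated ≥48 hr at 37 °C, then CellTiter-Glo added for 30 min at room temperature before luminescence reading. Line: DT40 Tdp1-/- complemented with hTDP1; camptothecin omitted.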
# Six1-Eya2 blk = qHTS Assay for Inhibitors of the Six1/Eya2 Interaction; Homeobox protein SIX1 (Homo sapiens) + Protein phosphatase EYA2 (Homo sapiens), …; AlphaScreen GST-Six1/His-Eya2 binding, biochemical; hits give low values; activity change, % (no concentration beside the values); 0.56% of 360,000 active; AID 651725, 2012; in the data active = activity change below about -65%; inconclusive = mostly about -30% to -63%
#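 Compounds are tested against tagged Six1 and Eya2 proteins bridged by glutathione donor and nickel acceptor beads; after a one-hour incubation at 37 °C without light, AlphaScreen emission is recorded.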
# Active calls of the source: *; u = inconclusive; x = no result shown; [ ] = remark or other dose. Sampled rows, rich in hits. Any-hit rate of the full collection: about 18%. Unless noted, calls follow the shape of the dose curve; as a rule, active = well fitted curve in the direction sought with a large enough effect; inconclusive = small, poorly fitted or top-dose-only effect, or another doubt; inactive = no such curve, though single readings can be large; an effect the other way counts as inactive or inconclusive. % is scaled to controls: 0 for no effect and ±100 for the full control effect.
SMILES,IL1B secr inh,TDP1 inh,CtBP-E1A inh,DT40 TDP1 CPT,TDP1 cell noCPT,Six1-Eya2 blk
Cc1cccc(Cn2c(C)nc3c(N)c(C)c(C)cc32)c1,-7.1,11.8%,x,-16.0%,16.4µM*,-10.7
Cc1cccc(NS(=O)(=O)c2ccc(C)c(C(=O)NCC(c3cccs3)N3CCOCC3)c2)c1 (centres undefined),0.2,x,x,u,16.4µM*,-0.5
CCOC(=O)C1(CCOc2ccccc2)CCN(C(=O)CCSC)CC1,14.1,x,5.8,-25.1%,u,-8.5
CN(CC(=O)Nc1ccc(F)c(F)c1F)C(=O)C1CSC2(C)CCC(=O)N12 (centres undefined),0.0,1.8%,6.1,-22.0%,-0.4%,5.4
CCCCn1c(=O)c2oc3ccccc3c2n(CC(=O)Nc2cc(C)ccc2C)c1=O,x,2.6%,x,11.6µM*,11.6µM*,x
CCCCC(=O)O[C@]1(C(=O)CO)CC[C@H]2[C@@H]3CCC4=CC(=O)CC[C@]4(C)[C@H]3[C@@H](O)C[C@@]21C,-68.3*,5.5%,-0.4,u,u,-0.3
CCOc1ccccc1NC(=O)Cn1nc2c3cc(F)ccc3n(Cc3cccc(C)c3)cc-2c1=O,x,2.8%,x,2.5%,u,x
O=[N+]([O-])c1cc([N+](=O)[O-])c2oc(-c3ccccc3)c(Br)c2c1O,15.0,x,-7.3,u,8.2µM*,-19.1
CC1=CC(C)C2(CO)COC(c3ccc(O)cc3)C1C2C (centres undefined),30.7,-0.6%,-0.9,7.0%,-25.6%,0.6
COc1ccc(CCNc2nc3c(c(=O)n(C)c(=O)n3C)n2Cc2ccccc2Cl)cc1OC,x,-1.1%,x,13µM*,7.31µM*,x
Cc1ccccc1-c1nc(CN2CCC(C(=O)NCc3ccco3)CC2)c(C)o1,-67.1*,4.9%,-4.9,u,u,-6.6
CC(NC(=S)NCCc1ccccc1)C(c1cccs1)N1CCN(Cc2ccccc2)CC1 (centres undefined),-24.0,2.6%,-22.5,16.4µM*,u,-2.8
CCCCC(=O)N(C)c1c(C)nc2ccc(C(=O)N3CCN(C(=O)c4ccco4)CC3)cn12,-54.2*,x,-12.9,-22.8%,-13.3%,6.4
CC1C(=O)C(C)C(c2cc(Br)ccc2O)NC1c1cc(Br)ccc1O (centres undefined),-96.9*,x,-4.3,-26.3%,u,3.7
COc1ccc(OCc2ccc(-c3nc(C#N)c(NCc4ccccc4)o3)o2)cc1,x,9.9%,x,u,u,x
COc1ccc(C(C)=O)cc1CC1(C)C(=O)Nc2ccc(OC(F)(F)F)cc21 (centres undefined),2.5,x,-8.6,u,u,-16.7
O=C(NCCC(=O)N1CCN(c2cccc(Cl)c2)CC1)c1ccc(Br)cc1,-54.8*,0.2%,-18.3,u,u,-7.5
CCCN1C2CCCC1CC(NC(=O)C1CCCCC1)C2 (centres undefined),20.5,-12.0%,2.7,0.0%,-0.2%,-2.3
CCc1ccc(N2CC(C(=O)N/N=C/c3cc([N+](=O)[O-])ccc3O)CC2=O)cc1 (centres undefined),164.6,9.6%,-88.4*,u,u,-79.8*
COc1ccc(CNC(=O)COC(=O)CCCOc2ccc(Cl)cc2Cl)cc1,6.0,-3.2%,-0.8,31.0%,-22.9%,3.5
COc1ccc(NC(=O)c2c(NC(=O)c3ccc(Br)cc3)sc3c2CCCC3)cc1,x,-3.1%[12.3 µM],x,u,20.6µM*,x
CCOc1cc(C2C(C#N)=C(N)Oc3n[nH]c(CC)c32)ccc1OCCN1CCOCC1 (centres undefined),-61.0*,2.4%,-0.4,-17.5%,-10.5%,-0.1
Cc1cc(C(=O)OCc2nnc(-c3ccccc3)o2)c(C)n1-c1ccccc1,-16.3,4.2%,-8.4,18.4µM*,20.6µM*,-5.6
CNNC(=S)NCCC1=CCCCC1,4.0,2.9%,x,-11.6%,1.7%,2.3
Cc1ccc(C(O)(CCN2CCCCC2)c2ccccc2)cc1 (centres undefined),-4.3,x,x,u,u,-6.7
SMILES,IL1B secr inh,TDP1 inh,CtBP-E1A inh,DT40 TDP1 CPT,TDP1 cell noCPT,Six1-Eya2 blk
CCc1nc(NCC2CCCN2CC)c2nnn(Cc3ccccc3F)c2n1 (centres undefined),28.7,5.9%,-3.4,u,u,-3.6
CCCNC(=O)C12CCC(C)(c3nc4cc(C)c(C)cc4nc31)C2(C)C (centres undefined),-9.9,5.1%,3.7,18.4µM*,23.1µM*,-0.4
Cc1ccccc1C(=O)Nc1ccc(C(=O)NNC(=O)CCCOc2ccc(Cl)cc2Cl)cc1,-12.5,x,-1.8,u,-23.4%,-15.1
O=C(CCNC(=O)c1ccc(Br)o1)NCc1ccccn1,-9.7,8.7%,-17.3,-12.5%,19.0%,-4.7
CCOc1cc(-c2sc(Nc3ccccc3)n[n+]2-c2ccc(F)cc2)ccc1OC,-4.3,x,-8.8,-14.7%,-17.5%,11.3
Cc1c(-c2ccccc2)[n+](=O)c2c(n1[O-])CCCCC2,2.4,0.0%,-2.3,-10.0%,-9.8%,1.5
COc1ccc(NS(=O)(=O)c2cccc(C(=O)N3CCCC(C)C3)c2)cc1 (centres undefined),49.7,0.7%,3.6,u,u,2.2
O=C(CN1C(=O)c2cccc3cccc1c23)N1CCN(Cc2ccc3c(c2)OCO3)CC1,-16.5,-2.2%,3.4,u,20.6µM*,-1.4
CCOC(=O)C1=C(C)NC(=S)NC1c1ccc(-c2cccc(Cl)c2C)o1 (centres undefined),-14.3,5.2%,3.3,16.4µM*,11.6µM*,-2.9
CCOc1ccc(CNC(=O)CSc2c3c(nc4ccc(Cl)cc24)CCCC3)cc1,x,2.3%,x,-28.4%,-25.4%,x
COc1ccc(NC(=O)COC(=O)[C@@H]2CCCN2S(=O)(=O)c2ccccc2F)c(OC)c1,4.6,8.0%,4.6,u,3.3%,-0.1
CN(C)c1ccnc2sc(C(=O)NCc3ccccc3)c(N)c12,x,2.1%,-5.7,16.4µM*,u,-7.1
CCn1ncc(Br)c1C(=O)Nc1ccc(-c2ccno2)cc1,-3.9,-0.7%,0.1,-12.4%,0.5%,-0.4
Cc1cccc(N2CCN(C(=O)Cc3c(C(=O)O)c(C)cn3C)CC2C)c1 (centres undefined),x,-9.3%,x,-0.9%,7.0%,x
Cn1c(=O)c2c(nc(NCC3CCCO3)n2Cc2cccc(Br)c2)n(C)c1=O (centres undefined),0.0,4.8%,3.6,u,14.6µM*,-1.8
COc1ccc(CNC(=O)C2CCN(S(=O)(=O)N3CC(C)CC(C)C3)CC2)cc1 (centres undefined),0.0,1.9%,1.0,-19.7%,19.5%,-0.4
CC(C)C(=O)N1CCC1(C)C(=O)NS(=O)(=O)c1cccs1 (centres undefined),8.7,x,8.9,-20.8%,-0.3%,-1.1
CC1(C)CC(=O)C2=C(C1)N(Cc1ccc(F)cc1)C(=O)C2(NC(=O)c1cccnc1)C(F)(F)F (centres undefined),0.0,4.0%,-3.2,-19.6%,0.0%,1.1
